Test results: publication PMC11006913

These sequences were tested against PITX2 (Homo sapiens, UniProt Q99697 72-157) (assay: PBM; 200 nM protein, PBS). Conditions: dsDNA, one strand shown.

Row | Sequence | binding signal
1 | AGATCCGG | 9.62 upbm affinity estimate (log intensity, higher = more binding, comparable within an allelic series)
2 | ATTCAAAT | 9.75 upbm affinity estimate (log intensity, higher = more binding, comparable within an allelic series)
3 | AGGGCTTA | 12.3 upbm affinity estimate (log intensity, higher = more binding, comparable within an allelic series)
4 | CCGTACCC | 7.91 upbm affinity estimate (log intensity, higher = more binding, comparable within an allelic series)
5 | GGATACTA | 9.25 upbm affinity estimate (log intensity, higher = more binding, comparable within an allelic series)
6 | CAGTTTCA | 7.95 upbm affinity estimate (log intensity, higher = more binding, comparable within an allelic series)
7 | TAGATTAA | 12.4 upbm affinity estimate (log intensity, higher = more binding, comparable within an allelic series)
8 | CCTCAACG | 7.97 upbm affinity estimate (log intensity, higher = more binding, comparable within an allelic series)
9 | ATTAGGCC | 10 upbm affinity estimate (log intensity, higher = more binding, comparable within an allelic series)
10 | AGAGCTCA | 9.42 upbm affinity estimate (log intensity, higher = more binding, comparable within an allelic series)
11 | ACGATGCC | 7.9 upbm affinity estimate (log intensity, higher = more binding, comparable within an allelic series)
12 | AAGCTTAG | 11.4 upbm affinity estimate (log intensity, higher = more binding, comparable within an allelic series)
13 | ACGTGTCC | 8.04 upbm affinity estimate (log intensity, higher = more binding, comparable within an allelic series)
14 | CACTAGTG | 8.21 upbm affinity estimate (log intensity, higher = more binding, comparable within an allelic series)
15 | ACTCTCGG | 8.08 upbm affinity estimate (log intensity, higher = more binding, comparable within an allelic series)
16 | ACCGTTGC | 8.17 upbm affinity estimate (log intensity, higher = more binding, comparable within an allelic series)
17 | CTATCGCC | 8.13 upbm affinity estimate (log intensity, higher = more binding, comparable within an allelic series)
18 | ACGTCTCC | 7.95 upbm affinity estimate (log intensity, higher = more binding, comparable within an allelic series)
19 | GCAGTCGC | 7.82 upbm affinity estimate (log intensity, higher = more binding, comparable within an allelic series)
20 | ACTTGATC | 10.2 upbm affinity estimate (log intensity, higher = more binding, comparable within an allelic series)

Row | Sequence | binding signal
21 | GCATGCAC | 7.85 upbm affinity estimate (log intensity, higher = more binding, comparable within an allelic series)
22 | GCGCTGCA | 8.03 upbm affinity estimate (log intensity, higher = more binding, comparable within an allelic series)
23 | TGACGCAA | 8.04 upbm affinity estimate (log intensity, higher = more binding, comparable within an allelic series)
24 | CCTGCTTA | 10.3 upbm affinity estimate (log intensity, higher = more binding, comparable within an allelic series)
25 | ACCACCGT | 8.12 upbm affinity estimate (log intensity, higher = more binding, comparable within an allelic series)
26 | ACATACGT | 8.05 upbm affinity estimate (log intensity, higher = more binding, comparable within an allelic series)
27 | CACTCGCA | 8.08 upbm affinity estimate (log intensity, higher = more binding, comparable within an allelic series)
28 | AAATCTCC | 10.8 upbm affinity estimate (log intensity, higher = more binding, comparable within an allelic series)
29 | GCTCCACC | 7.66 upbm affinity estimate (log intensity, higher = more binding, comparable within an allelic series)
30 | GGAGAGAC | 8.03 upbm affinity estimate (log intensity, higher = more binding, comparable within an allelic series)
31 | CCTACCAG | 8.01 upbm affinity estimate (log intensity, higher = more binding, comparable within an allelic series)
32 | ACTGTCAG | 7.86 upbm affinity estimate (log intensity, higher = more binding, comparable within an allelic series)
33 | ATGAGCCC | 9.64 upbm affinity estimate (log intensity, higher = more binding, comparable within an allelic series)
34 | CCAAATCG | 9.39 upbm affinity estimate (log intensity, higher = more binding, comparable within an allelic series)
35 | GGATCCTA | 9.17 upbm affinity estimate (log intensity, higher = more binding, comparable within an allelic series)
36 | AACGAGGC | 7.79 upbm affinity estimate (log intensity, higher = more binding, comparable within an allelic series)
37 | TAAGCTTA | 12.3 upbm affinity estimate (log intensity, higher = more binding, comparable within an allelic series)
38 | ATTATCAC | 10.2 upbm affinity estimate (log intensity, higher = more binding, comparable within an allelic series)
39 | CAAAATAC | 9.13 upbm affinity estimate (log intensity, higher = more binding, comparable within an allelic series)
40 | GAGATATC | 8.8 upbm affinity estimate (log intensity, higher = more binding, comparable within an allelic series)
